Assay outcomes deposited in PubChem by National Center for Advancing Translational Sciences (NCATS).
Most compounds without a hit are left out; they make up all but 21% or so of the library.
Shiga inhibitor: inhibitors of Shiga toxin in Vero cells. inhibition, % at 38.7 µM. hit rate 9.2% among 290,000. Vero cells, Shiga toxin protein synthesis inhibition reporter; in the data active means inhibition mostly above about 28%, no sharp cut-off; inactive means mostly below about 43%
Pf growth 48h: P. falciparum growth inhibition at 48 hours (one generation) | P. falciparum luciferase growth in erythrocytes, 48 h | Potency, µM (titrated, usually from 28.7 µM), usual class: inhibitors | hit rate 5.9% among 310,000
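A one-generation exposure of luciferase-tagged malaria parasites in RPMI 1640/Albumax erythrocyte culture, 37 C and 5% CO2. Inhibition is inferred from decreased luminescence after adding detection reagent.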
NS1 function inh: inhibitors of influenza NS1 protein function | Potency, µM (doses to about 46.1 µM) | hit rate 0.4% among 270,000; calls by dose curve; further: actives are rising curves; nearly all actives have a fitted effect of over 50% in size
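A cell-based growth assay was used: compounds that relieve NS1-induced slow growth of budding yeast raise OD600. Assay medium was yeast nitrogen base with ammonium sulphate and -URA supplement, pH 6.0, with 2% galactose.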
SARS PLpro yeast: inhibitors of SARS-CoV papain-like protease in yeast. S. cerevisiae expressing SARS-CoV PLpro, growth rescue. Potency, µM (doses to about 32.9 µM), hits mostly activators. hit rate 0.19% among 330,000. AID 485353; calls by dose curve; further: nearly all actives have a fitted effect of over 55% in size
Pf growth 96h: P. falciparum growth inhibition at 96 hours; P. falciparum luciferase reporter growth, 96 h; Potency, µM (highest dose often 28.7 µM), actives largely listed as inhibitors; hit rate 6.9% among 320,000; AID 504834
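Luminescence readout: decreased luciferase signal marks inhibited growth of reporter-expressing P. falciparum in infected red cells (2% hematocrit, 0.05% parasitemia final), exposed to compound two generations (96 h, 37 C, 5% CO2).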
CHX counter: affects cycloheximide protein synthesis inhibition readout, counter-screen; cell reporter, cycloheximide protein synthesis inhibition counterscreen; max response, %; AID 2314; hit rate 12% among 300,000; in the data active means max response mostly above about 13%, no sharp cut-off; inactive means mostly below about 14%; further: read at 38.3 µM for the half of the compounds with a filed dose
Numbers stand for hits; n = inactive; u = inconclusive; x = no result shown; [ ] = remark or other dose. Unless noted, the call rests on the fitted dose curve; in most records, active means well fitted inhibition curve with a large enough effect; inconclusive means small, poorly fitted or top-dose-only effect, or another doubt; inactive means no such curve, though single readings can be large or run the other way.

SMILES	Shiga inhibitor	Pf growth 48h	NS1 function inh	SARS PLpro yeast	Pf growth 96h	CHX counter
Cc1cc(/C=C(/C#N)c2nc3ccccc3[nH]2)c(C)n1-c1ccccc1C(=O)O	n	8.3µM	x	n	n	n
Cc1ccccc1CN1CCCC(C(=O)Nc2ccccc2Oc2cccnc2)C1 (configuration not stated)	n	2.6µM	n	n	n	n
Cc1nc(-c2nnc(SCC(=O)Nc3ccc(Cl)cc3)n2C)cs1	n	n	n	n	n	n
Brc1cccc(OCCCCn2cncn2)c1	n	n	n	n	n	n
O=C(CO/N=C/c1ccc2c(c1)OCO2)Nc1cccc(Br)c1	n	n	n	n	n	n
N#C/C(=C\c1ccc([N+](=O)[O-])o1)c1nc2ccccc2[nH]1	n	n	n	n	n	17
COc1ccc(-n2nc([N+](=O)[O-])c(=NCc3ccco3)n2O)cc1	80.5	n	x	n	n	29.7
O=C(Cc1ccsc1)OCC(=O)c1ccccc1	x	x	x	n	x	x
Cn1cc(S(=O)(=O)N2CCc3ccccc32)cc1C(=O)Nc1ccc(Cl)cc1	n	13µM	n	n	n	n
COc1cc([N+](=O)[O-])ccc1NC(=S)NCc1ccccn1	n	n	n	n	n	n
O=C(c1cccn2c(=O)c3cc4ccccc4cc3nc12)N1CCN(c2ccccc2)CC1	34.9	u	n	n	u	22.7
Cn1nnnc1Sc1ncnc2scc(-c3ccc(C(F)(F)F)cc3)c12	x	u	x	n	u	x
O=C1Nc2ccccc2/C1=C\c1cccn1-c1ccc(OC(F)(F)F)cc1	n	u	n	n	n	n
CCS(=O)(=O)N1CCN(c2nc(-c3ccccc3)cs2)CC1	n	n	n	n	u	18
CN(C)CCCN(C(=O)c1cccs1)c1nc2cc3c(cc2s1)OCO3	n	n	x	n	u	17
COc1cccc(NC(=O)NC2CCCCCCC2)c1	155	n	n	n	n	50
NS(=O)(=O)c1ccc(-c2ccc(/C=C3\C(=O)Nc4ccccc43)o2)cc1	n	n	n	n	n	n
O=C1CCN(Cc2ccccc2)CCN1[C@H](CO)c1ccccc1	n	n	n	n	n	n
CC(=O)c1sc(NC(=O)COc2ccc(C)c(C)c2)nc1C	n	n	n	n	n	n
CCSc1nc2nn(-c3ccccc3)c(=O)c-2c2n1CCCCC2	n	n	n	n	x	n
CC1CCCC(C)N1/N=C/c1ccc([N+](=O)[O-])cc1 (configuration not stated)	54	n	n	n	n	43
COc1ccc(C)cc1NC(=O)C(=O)N/N=C(\C)CC(=O)Nc1cccnc1	n	n	n	n	n	n
CCOC(=O)/C(=N\O)C1=NC(C)(C)Cc2ccccc21	n	n	n	n	n	n
O=C(c1ccco1)N1CCN(CC(=O)N2c3ccccc3CCc3ccccc32)CC1	n	u	n	n	10µM	n
Cc1ccsc1C1NC(=O)c2ccccc2N1 (configuration not stated)	n	n	n	n	n	23
SMILES	Shiga inhibitor	Pf growth 48h	NS1 function inh	SARS PLpro yeast	Pf growth 96h	CHX counter
O=S(=O)(NCc1cc(-c2ccc(Cl)cc2)no1)c1ccccc1	n	n	n	n	n	n
CCN=C1SC(CC(=O)NC(C)c2ccccc2)C(=O)N1CC (configuration not stated)	n	n	n	n	n	n
COc1ccc(N(CC(=O)N2CC=C(c3ccccc3)CC2)S(=O)(=O)c2c(C)noc2C)cc1	n	x	n	n	3.7µM	n
Cc1ccc(CNC(=O)c2ccc(Cn3cc(-c4ccc(C)cc4)nc3-c3ccncc3)cc2)cc1	41.9	u	n	n	u	41.0
Cc1cccc2c1Oc1ccccc1[C@@H]2NC(=O)c1ccc([N+](=O)[O-])cc1	x	x	n	x	x	x
O=C(CNCc1cccs1)Nc1ccc(N2CCCCCC2)cc1	60	n	n	n	n	27
NC1(P(=O)(O)O)CCCCC1	x	x	n	x	x	x
COc1cc(OC)cc(C(=O)Nc2ccc(-c3nc4ccccc4o3)cc2)c1	48	u	n	n	x	n
Cc1cc(CN2CCCC(C(=O)Nc3cccc(-n4cccn4)c3)C2)cc(C)c1O (configuration not stated)	n	u	n	n	n	n
C[N+]1(C2CCC3CCCC2C3O)CCCCC1 (configuration not stated)	n	n	n	n	n	n
CCOC(=O)N1CCN(C(=O)CNCc2cccs2)CC1	n	n	n	n	n	n
CN1CCN(C2=Nc3cc(Cl)ccc3Nc3ccccc32)CC1	n	17µM	n	n	u	n
COc1cccc(CC2(CO)CCCN(Cc3sc(N4CCCC4)nc3Cl)C2)c1 (configuration not stated)	n	u	n	n	15µM	n
O=C(O)c1cccc(N/N=C/c2ccc(-c3ccccc3)cc2)c1	191	n	x	n	n	67
CC1CCN(c2ccc(-c3ccc(NC(=O)C(F)(F)F)cc3)nn2)CC1	41	n	n	n	n	36
COc1ccccc1/C=N/N(C(C)=O)c1nc(-c2ccc(F)cc2)cs1	n	n	n	n	n	30
COCCNC(=O)/C(C#N)=C/c1cccc(/C=C(\C#N)C(=O)NCCOC)c1	n	u	n	n	u	n
CC(=O)N/N=C/c1c(C)[nH]n(-c2ccccc2)c1=O	n	u	x	n	n	n
Cn1cc(S(=O)(=O)N2CCOCC2)cc1C(=O)O	x	x	x	n	x	x
COc1cccc(NC(=O)C(=S)NC2CCCCC2)c1	106	n	n	n	n	50
CC(=O)Nc1ccc(NCc2cccs2)cc1	n	n	n	n	u	n
CC(C)c1ccc(N2C(=O)CC(Sc3ncccn3)C2=O)cc1 (configuration not stated)	n	n	n	n	2.1µM	n
Cc1cc(C)nc(N2CCC(C(=O)Nc3ccc(Oc4ccccc4)cc3)CC2)n1	n	n	n	n	12µM	n
O=C(Nc1cccc(-n2cnnn2)c1)C1CCCN(Cc2cccc(C(F)(F)F)c2)C1 (configuration not stated)	n	15µM	n	n	n	n
Cc1cccc(C(=O)NC(NC(=S)Nc2ccc(S(N)(=O)=O)cc2)C(Cl)(Cl)Cl)c1 (configuration not stated)	n	u	n	n	u	n
SMILES	Shiga inhibitor	Pf growth 48h	NS1 function inh	SARS PLpro yeast	Pf growth 96h	CHX counter
Cc1ccc(CN=c2c([N+](=O)[O-])nn(-c3cccc(Cl)c3)n2O)cc1	n	u	x	n	u	n
Fc1ccccc1N=C1NN=C(c2ccccc2)CS1	138	u	x	n	n	53
C/C(Cn1cnc([N+](=O)[O-])n1)=N\NC(=O)c1ccc(Br)cc1	44	n	n	n	n	18
Cc1c(C)n(C)c2ccc(C(=O)NCCc3ccco3)cc12	69.1	u	n	n	n	38.6
O=C(CNCc1cccs1)Nc1ccc(S(=O)(=O)N2CCCCC2)cc1	n	n	x	n	n	n
O=C1Nc2ccccc2/C1=C/c1cccnc1	n	n	x	n	u	n
O=C(NC1CCCC1)c1cccc(Cl)c1	n	n	x	n	n	n
